# According to PubChem BioAssay (NCI):
# “And” between values parts separate entries of the source, which are not always exact repeats. Equal values may be shown once. The panel holds about 79,000 compounds, 15% with a hit somewhere; the sample as a whole holds those more often. Some compounds were tested as several samples or in several runs, with calls that do not always agree. The source made the active and inactive calls. No stated cut-off is given here; in the data, active means growth inhibition above about 70%; inactive means the rest.
# Columns and labels:
# [1] = NCI Yeast Anticancer Drug Screen. Data for the rad50 strain (AID 155);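 further: 0% = growth of vehicle-only cultures of the same strain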; settings: S. cerevisiae rad50 strain growth inhibition, stronger effect = higher value
# In short: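 Inhibition values express reduced yeast growth in compound-treated cultures relative to vehicle-treated controls.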
# [2] = NCI Yeast Anticancer Drug Screen. Data for the mec2-1 strain (AID 157); settings: S. cerevisiae mec2-1 strain, stronger effect = higher value
# In short: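 Readout is yeast growth inhibition, normalised to vehicle-treated controls, in the mec2-1 strain exposed to compound.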
# [3] = NCI Yeast Anticancer Drug Screen. Data for the sgs1 mgt1 strain (AID 161);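 further: 0% = growth of cultures given vehicle only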; settings: S. cerevisiae sgs1 mgt1 strain, stronger effect = higher value
# In short: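 Compounds are added to genetically altered yeast, and growth is compared with cultures given vehicle alone to give percent inhibition.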
# [4] = NCI Yeast Anticancer Drug Screen. Data for the cln2 rad14 strain (AID 165);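 further: 0% = growth equal to vehicle treated cultures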; settings: S. cerevisiae cln2 rad14 strain, stronger effect = higher value
# In short: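 Relative to vehicle controls, growth inhibition of compound-treated cln2 rad14 yeast was recorded.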
# [5] = NCI Yeast Anticancer Drug Screen. Data for the bub3 strain (AID 167); settings: S. cerevisiae bub3 mutant strain, stronger effect = higher value
# In short: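 Steps: expose the mutant yeast strain to compound; grow alongside vehicle-treated cultures; measure growth; express inhibition against the vehicle cultures.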
# [6] = NCI Yeast Anticancer Drug Screen. Data for the mlh1 rad18 strain (AID 175); settings: S. cerevisiae mlh1 rad18 strain growth inhibition, stronger effect = higher value
# In short: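 Test agents were incubated with a yeast strain of defined genotype (DNA damage repair defect). Inhibition of growth was derived by comparison with vehicle-exposed cultures.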
# [7] = at 5.0 µM (retest, dose inferred, filed as 0.5)
# [8] = at 50.0 µM (retest, dose inferred, filed as 5.0)
Compound,"growth inhibition [1, 7]","growth inhibition [1, 8]",growth inhibition ([1]; at 50.0 µM),"growth inhibition [2, 7]","growth inhibition [2, 8]",growth inhibition ([2]; at 50.0 µM),"growth inhibition [3, 7]","growth inhibition [3, 8]",growth inhibition ([3]; at 50.0 µM),"growth inhibition [4, 7]","growth inhibition [4, 8]",growth inhibition ([4]; at 50.0 µM),"growth inhibition [5, 7]","growth inhibition [5, 8]",growth inhibition ([5]; at 50.0 µM),"growth inhibition [6, 7]","growth inhibition [6, 8]",growth inhibition ([6]; at 50.0 µM)
[Cl][Sn]1([c]2ccccc2)[O]CCNCC[O]1,22% (inactive),97% (active),88.1% (active),9% (inactive),99% (active),91.2% (active),12% (inactive),99% (active),90.8% (active),6% (inactive),97% (active),91.8% (active),9% (inactive),98% (active),90% (active),19% (inactive),97% (active),91.8% (active)
CCOc1c(Br)cc(/C=C/[N+](=O)[O-])cc1OC,44% (inactive),98% (active),69.8% (inactive),61% (inactive),98% (active),75.5% (active),32% (inactive),98% (active),84% (active),45% (inactive),92% (active),77% (active),61% (inactive),99% (active),79% (active),58% (inactive),98% (active),90.5% (active)
Cc1c([C@H](C)[C@@H]2NC[C@@H](C)C[C@H]2O)ccc2c1C[C@H]1[C@H]2CC=C2C[C@@H](O)CC[C@@]21C,10% (inactive) and -5% (inactive),71% (active) and 36% (inactive),84.3% (active) and 88.5% (active),-1% (inactive),52% (inactive) and 0% (inactive),75.2% (active) and 79.2% (active),7% (inactive) and -12% (inactive),85% (active) and 6% (inactive),76.8% (active) and 86.2% (active),-6% (inactive) and -7% (inactive),58% (inactive) and 8% (inactive),77.3% (active) and 82.8% (active),11% (inactive) and -18% (inactive),74% (active) and 1% (inactive),86.2% (active) and 19.4% (inactive),2% (inactive) and 0% (inactive),59% (inactive) and 40% (inactive),85% (active) and 87.5% (active)
CN1CC(C(=O)NC2(C)OC3(O)C4CCCN4C(=O)C(Cc4ccccc4)N3C2=O)C=C2c3cccc4[nH]cc(c34)CC21 (stereo not drawn),26% (inactive) and -4% (inactive),35% (inactive) and 23% (inactive),8.55% (inactive) and 49.2% (inactive),6% (inactive) and -1% (inactive),14% (inactive) and 29% (inactive),6.75% (inactive) and 70.6% (active),4% (inactive) and -2% (inactive),12% (inactive) and 50% (inactive),-9.3% (inactive) and 61.7% (inactive),-15% (inactive) and 1% (inactive),22% (inactive) and 15% (inactive),-11.6% (inactive) and 40.9% (inactive),-24% (inactive) and 2% (inactive),4% (inactive) and 30% (inactive),8.25% (inactive) and 57% (inactive),2% (inactive) and -3% (inactive),33% (inactive) and 65% (inactive),51.1% (inactive) and 73% (active)
COC1OC(COC(C)=O)C(OC(C)=O)C(OC(C)=O)[C]1(OC(C)=O)[Hg][O]C(C)=O (stereo not drawn),99% (active),99% (active),99.3% (active),100% (active),100% (active),98.5% (active),99% (active),99% (active),99.7% (active),99% (active),98% (active),99.4% (active),99% (active),99% (active),97.8% (active),99% (active),99% (active),99.7% (active)
O=C(O)c1ccccc1[Se][Se]c1ccccc1C(=O)O,50% (inactive),73% (active),21.1% (inactive),26% (inactive),56% (inactive),10.8% (inactive),53% (inactive),67% (inactive),15.9% (inactive),31% (inactive),46% (inactive),8.05% (inactive),49% (inactive),70% (active),34.1% (inactive),56% (inactive),74% (active),74.5% (active)
COC1=[C]([Hg][Br])C(OC)OC1OC (stereo not drawn),99% (active),99% (active),99.6% (active),98% (active),99% (active),99.5% (active),99% (active),99% (active),99.5% (active),98% (active),98% (active),98.8% (active),99% (active),99% (active),98.9% (active),99% (active),99% (active),99.5% (active)
CC(NCCN(C)C)C1CC2CCCCN2C1 (stereo not drawn),-8% (inactive),-30% (inactive),3.55% (inactive),-8% (inactive),-14% (inactive),11.9% (inactive),-13% (inactive),-28% (inactive),15.7% (inactive),-17% (inactive),-26% (inactive),41.1% (inactive),3% (inactive),1% (inactive),0.8% (inactive),-3% (inactive),19% (inactive),33% (inactive)
O=S(=O)(F)c1ccc(Cl)cc1C[P+](c1ccccc1)(c1ccccc1)c1ccccc1,20% (inactive),77% (active),45.9% (inactive),22% (inactive),82% (active),19.9% (inactive),13% (inactive),76% (active),53.5% (inactive),0% (inactive),54% (inactive),11.1% (inactive),12% (inactive),82% (active),38.2% (inactive),20% (inactive),86% (active),69% (inactive)
C1CN([PH+](N2CC2)N2CC2)CCO1.C1CN([PH+](N2CC2)N2CC2)CCO1.[I][Pt][I],0% (inactive),9% (inactive),36.8% (inactive),2% (inactive),5% (inactive),23.7% (inactive),1% (inactive),5% (inactive),52.2% (inactive),4% (inactive),1% (inactive),17.9% (inactive),1% (inactive),15% (inactive),96.5% (active),1% (inactive),7% (inactive),6.4% (inactive)
CCOP(=O)(O)C(Nc1ccc(N=Nc2ccccc2)cc1)c1cccc(C(Nc2ccc(N=Nc3ccccc3)cc2)P(=O)(O)OCC)c1 (stereo not drawn),10% (inactive),29% (inactive),49.4% (inactive),0% (inactive),46% (inactive),47.6% (inactive),5% (inactive),8% (inactive),46.3% (inactive),6% (inactive),27% (inactive),44% (inactive),4% (inactive),35% (inactive),42.5% (inactive),7% (inactive),42% (inactive),47.9% (inactive)
CCC[As](CCC)SC1CCC2(C)C(=CCC3C4CCC(=O)C4(C)CCC32)C1 (stereo not drawn),17% (inactive),98% (active),49.5% (inactive),9% (inactive),87% (active),3.1% (inactive),19% (inactive),84% (active),82% (active),-3% (inactive),89% (active),34.8% (inactive),0% (inactive),77% (active),17.4% (inactive),11% (inactive),97% (active),88.5% (active)
COc1cccc2c1cc([N+](=O)[O-])c1c(C(=O)O)cc3c(c12)OCO3,35% (inactive) and 54% (inactive),95% (active) and 94% (active),87.8% (active) and 91% (active),4% (inactive) and 39% (inactive),83% (active) and 93% (active),85.7% (active) and 91.7% (active),22% (inactive) and 61% (inactive),94% (active) and 95% (active),88.3% (active) and 88.7% (active),-11% (inactive) and 19% (inactive),62% (inactive) and 84% (active),84.4% (active) and 86.8% (active),18% (inactive) and 49% (inactive),78% (active) and 93% (active),89.8% (active) and 90.5% (active),25% (inactive) and 71% (active),90% (active) and 95% (active),88.7% (active) and 79.7% (active)
CCC[N+](CCC)(CCC)CCC.N#CN=C([SH2+])[SH2+].N#CN=C([SH2+])[SH2+].[Pt+2],-1% (inactive),7% (inactive),79.3% (active),-4% (inactive),2% (inactive),44% (inactive),4% (inactive),39% (inactive),89.9% (active),-6% (inactive),-7% (inactive),14.1% (inactive),-5% (inactive),-1% (inactive),14.1% (inactive),20% (inactive),57% (inactive),49.9% (inactive)
CCOP(=S)(OCC)SC(O)(C(F)F)C(F)F,5% (inactive),34% (inactive),28.8% (inactive),-3% (inactive),54% (inactive),22.9% (inactive),3% (inactive),62% (inactive),42% (inactive),-3% (inactive),32% (inactive),22.4% (inactive),-2% (inactive),69% (inactive),39.4% (inactive),0% (inactive),78% (active),30.7% (inactive)
CC(=O)[CH-]C(=O)c1ccccc1.CC(=O)[CH-]C(=O)c1ccccc1.C[C@]12CCC(=O)C=C1CC[C@@H]1C2CC[C@@]2(C)C1CC[C@@H]2[O-].C[C@]12CCC(=O)C=C1CC[C@@H]1C2CC[C@@]2(C)C1CC[C@@H]2[O-].Cl.[Ti+4] (stereo partly drawn),41% (inactive),78% (active),76.8% (active),35% (inactive),84% (active),70.8% (active),39% (inactive),85% (active),78.8% (active),26% (inactive),48% (inactive),50.9% (inactive),37% (inactive),86% (active),76.5% (active),47% (inactive),84% (active),73.2% (active)
